Assay results published in PubChem BioAssay (NCATS).
“And” between values parts separate entries of the source, which are not always exact repeats. Equal entries are not always repeated. Inconclusive results are not listed. Entries that show only a call come without a potency. Values without a mark were called inactive. The source made the active and inactive calls. Calls come from the whole dose curve; as a rule, active = well fitted curve in the direction sought with a large enough effect; inconclusive = small, poorly fitted or top-dose-only effect, or another doubt; inactive = no such curve, though single readings can be large; an effect the other way counts as inactive or inconclusive.

Assays:
[1] = Primary qHTS for inhibitors of nuclear receptor binding SET domain protein 2 (NSD2) in an isogenic RCH-ACV NSD2 p.E1099K mutant (9B) (AID 1645876); conditions: RCH-ACV NSD2 E1099K (9B) viability, CellTiter-Glo, 72 h; series mostly up to 44.9 µM
[2] = Primary qHTS for inhibitors of nuclear receptor binding SET domain protein 2 (NSD2) in an RCH-ACV wild type WT cells (2C) (AID 1645877); conditions: RCH-ACV (leukaemia line) NSD2 WT (2C) viability, CellTiter-Glo, 72 h; series mostly up to 44.9 µM
Note: nearly all actives have a fitted effect of over 70% in size.
Potency is the fitted concentration of half-maximal effect.

NC(=O)NC(=O)Cc1ccccc1
Potency [1]: inactive
Potency [2]: inactive

CCN(CC)CCNC(C(=O)OCCC(C)C)c1ccccc1 (configuration not stated)
Potency [1]: inactive
Potency [2]: inactive

CC(C)(C)NCC(O)COc1ccc(NC(=O)NC2CCCCC2)cc1 (configuration not stated)
Potency [1]: inactive
Potency [2]: inactive

C[C@@H](O)[C@H](N)C(=O)O
Potency [1]: inactive
Potency [2]: inactive

OC[C@H]1O[C@@H](O[C@@H]2[C@@H](CO)O[C@](O)(CO)[C@H]2O)[C@H](O)[C@@H](O)[C@H]1O
Potency [1]: inactive
Potency [2]: inactive

NC1CCN(c2cccc(Cl)n2)CC1
Potency [1]: inactive
Potency [2]: inactive

CCCCN(CCCC)CCCOC(=O)c1ccc(N)cc1
Potency [1]: inactive
Potency [2]: inactive

NS(=O)(=O)c1cc2c(cc1Cl)NC(CSCc1ccccc1)=NS2(=O)=O
Potency [1]: inactive

CCN(CC)CCNC(=O)c1c(C)[nH]c(/C=C2\C(=O)Nc3ccc(F)cc32)c1C
Potency [1]: 3.76 µM (active) and 3.32 µM (active)

NCCNCCNCCN
Potency [1]: inactive
Potency [2]: inactive

O=Cc1ccccc1C=O
Potency [1]: inactive

C[C@@H]1CN(c2c(F)c(F)c3c(=O)c(C(=O)O)cn(C4CC4)c3c2F)C[C@H](C)N1
Potency [1]: inactive
Potency [2]: inactive

Cc1c(O)cccc1C(=O)N[C@@H](CSc1ccccc1)[C@H](O)CN1C[C@H]2CCCC[C@H]2C[C@H]1C(=O)NC(C)(C)C
Potency [1]: 15 µM (active)

N[C@@H](CSCCCO)C(=O)O
Potency [1]: inactive
Potency [2]: inactive

Nc1nc2c(ncn2CCC(CO)CO)c(=O)[nH]1
Potency [1]: inactive

[O-][n+]1cccc(CO)c1
Potency [1]: inactive

C#CCN(C)Cc1ccccc1
Potency [1]: inactive
Potency [2]: inactive

NCC(=O)CCC(=O)O
Potency [1]: inactive

c1ccc2c(CC3=NCCN3)cccc2c1
Potency [1]: inactive

C[C@H](N)[C@H](O)c1cccc(O)c1
Potency [1]: inactive
Potency [2]: inactive

C[C@@H]1CC[C@@]2(OC1)O[C@H]1C[C@H]3[C@@H]4CC[C@H]5C[C@@H](O)CC[C@]5(C)[C@H]4CC(=O)[C@]3(C)[C@H]1[C@@H]2C
activity change, negative = viability loss [1]: -10.8% [at 4.96 µM]
outcome [2]: inactive [at 4.96 µM]

[Cl][In]([Cl])[Cl]
Potency [1]: 24.3 µM (active)

Nc1ccc(S(=O)(=O)Nc2ccccc2)cc1
Potency [1]: inactive
Potency [2]: inactive

Cc1cccc(Nc2cc(Cl)nc(SCC(=O)O)n2)c1C
Potency [1]: inactive
Potency [2]: inactive

CCCCc1ncc(/C=C(\Cc2cccs2)C(=O)O)n1Cc1ccc(C(=O)O)cc1
Potency [1]: inactive
Potency [2]: inactive

CC1CC(OC(=O)C(O)c2ccccc2)CC(C)(C)N1C (configuration not stated)
Potency [1]: inactive

Cc1ncc(COP(=O)(O)O)c(C=O)c1O
Potency [1]: inactive
Potency [2]: inactive

O=C(O)c1ccccc1-c1ccc(C(F)(F)F)cc1
Potency [1]: inactive
Potency [2]: inactive

CN(C)CCCN1c2ccccc2Sc2ccc(Cl)cc21
Potency [1]: 15 µM (active)
Potency [2]: 13.3 µM (active)

O=C(O)COc1nn(Cc2ccccc2)c2ccccc12
Potency [1]: inactive
Potency [2]: inactive

CN1CCOC(c2ccccc2)c2ccccc2C1 (configuration not stated)
Potency [1]: inactive
Potency [2]: inactive

CCN(CC)CCOC(=O)C1(C2CCCCC2)CCCCC1
Potency [1]: inactive

N[C@H]1C(O)O[C@H](CO)[C@@H](O)[C@@H]1O (some centres not stated)
Potency [1]: inactive

O=c1[nH]cnc2c1ncn2[C@@H]1O[C@H](CO)[C@@H](O)[C@H]1O
Potency [1]: inactive
Potency [2]: inactive

CCN(CC)CCNC(=O)c1cc(Cl)c(N)cc1OC
Potency [1]: inactive
Potency [2]: inactive

Cc1cc2c(cc1S(N)(=O)=O)S(=O)(=O)CCC2
Potency [1]: inactive
Potency [2]: inactive

O=C(Oc1ccccc1C(=O)O)c1ccccc1O
Potency [1]: inactive
Potency [2]: inactive

CC(=O)Nc1ccc(/C=N/NC(N)=S)cc1
Potency [1]: 21.1 µM (active)
Potency [2]: 16.8 µM (active)

O=S(=O)(O)c1cc(I)c(O)c2ncccc12
Potency [1]: inactive
Potency [2]: inactive

Nc1ccc(S(=O)(=O)Nc2nccs2)cc1
Potency [1]: inactive
Potency [2]: inactive

CC1=C(C/C=C(\C)CCC[C@H](C)CCC[C@H](C)CCCC(C)C)C(=O)c2ccccc2C1=O
Potency [1]: inactive
Potency [2]: inactive

C=CCn1c(=O)n([C@@H]2O[C@H](CO)[C@@H](O)[C@H]2O)c2nc(N)[nH]c(=O)c21
Potency [1]: inactive
Potency [2]: inactive

O=C1NC(=O)[C@@]2(CCOc3ccc(F)cc32)N1
Potency [1]: inactive
Potency [2]: inactive

O=C1OC(OC(=O)c2cccnc2Nc2cccc(C(F)(F)F)c2)c2ccccc21 (configuration not stated)
Potency [1]: inactive
Potency [2]: inactive

CC1(C)OC(=O)NC1=O
Potency [1]: inactive
Potency [2]: inactive

C[C@H]1O[C@@H](n2cc(F)c(=O)[nH]c2=O)[C@H](O)[C@@H]1O
Potency [1]: 20.9 µM (active)
Potency [2]: 20.9 µM (active)

COc1ccc2cc1Oc1ccc(cc1)C[C@H]1c3c(cc4c(c3Oc3cc5c(cc3OC)CCN(C)[C@@H]5C2)OCO4)CCN1C
Potency [1]: 8.41 µM (active) and 9.16 µM (active)
Potency [2]: 9.44 µM (active) and 9.16 µM (active)
